M1 ag parental: M1 agonist counterscreen hit in parental CHO-K1 cells | activation, % at 3 µM | Fluo-8 calcium fluorescence; scaled to maximal ATP response, vehicle zero | AID 602248 | 360,000 tested, 0.48% active; in the data active means activation above about 15%;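 further: untransfected CHO-K1 host cells lacking M1 receptor as counterscreen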
CHRM1 antagonist: blocks human M1 muscarinic receptor; AID 588852; CHO-K1 hM1, Fluo-8 calcium fluorescence, ACh EC80 antagonist; 360,000 tested, 1.3% active; inhibition, % at 3 µM; P11229;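 active means percent inhibition above its own plate's cutoff, namely the mean of that plate's compound wells plus 3 SD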;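 further: peak over basal fluorescence ratio during 140 s after agonist addition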
Target sequence (P11229 whole entry, looked up): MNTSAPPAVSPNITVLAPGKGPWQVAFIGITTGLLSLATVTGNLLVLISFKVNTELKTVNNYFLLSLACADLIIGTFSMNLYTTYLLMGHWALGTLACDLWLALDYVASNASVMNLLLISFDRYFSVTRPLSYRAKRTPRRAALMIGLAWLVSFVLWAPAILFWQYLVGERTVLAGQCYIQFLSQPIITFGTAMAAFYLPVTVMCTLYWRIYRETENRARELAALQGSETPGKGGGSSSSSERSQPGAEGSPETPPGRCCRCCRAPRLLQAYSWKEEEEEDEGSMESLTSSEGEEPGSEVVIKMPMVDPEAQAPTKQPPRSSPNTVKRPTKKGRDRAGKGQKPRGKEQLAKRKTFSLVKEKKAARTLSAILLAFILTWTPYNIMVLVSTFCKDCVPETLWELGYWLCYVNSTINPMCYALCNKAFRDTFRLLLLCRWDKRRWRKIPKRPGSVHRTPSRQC
M1 PAM parental: counter-screen for M1 PAMs: effect in parental CHO-K1 cells; AID 602247; ATP EC20, Fluo-8 calcium fluorescence; 0% at ATP EC20, 100% at ATP max; activation, % at 3 µM; 360,000 tested, 0.02% active;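 active means activation above the run cutoff, the mean activation of all test compounds plus 3 SD, cut at about 40% in these data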;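 further: peak over basal fluorescence ratio in a 140 s read after ATP addition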
CHRM1 PAM: human CHRM1 positive allosteric modulation; 360,000 tested, 0.088% active; activation, % at 3 µM; P11229; CHO-K1 hM1, Fluo-8 calcium fluorescence, ACh EC20; 0% = ACh EC20, 100% = maximal ACh; in the data active means activation above about 19%, passing the limit was not always enough
CHO-K1 Ca antag: M1 antagonist counterscreen hit in parental CHO-K1 cells; ATP-induced calcium, Fluo-8 fluorescence; inhibition, % at 3 µM; 360,000 tested, 0.6% active;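 active means inhibition above a per-plate cutoff, the plate's mean sample inhibition plus 3 SD, cut at about 24% in these data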
CHRM1 agonist: activates human CHRM1 receptor; P11229; activation, % at 3 µM; CHO-K1 hM1, Fluo-8 calcium fluorescence, agonist mode; 0% DMSO, 100% acetylcholine EC100; AID 588814; 360,000 tested, 0.33% active;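 active means activation above the run's mean compound activation plus 3 SD, cut at about 16% in these data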;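 further: peak over basal fluorescence ratio within a 140 s kinetic read after compound addition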
Numbers stand for hits; - = inactive. Compounds with a hit are over-represented: about 2.3% of the library has one in this group of screens.

SMILES	M1 ag parental	CHRM1 antagonist	M1 PAM parental	CHRM1 PAM	CHO-K1 Ca antag	CHRM1 agonist
CC(C)Cc1nc(NCCN2CCOCC2)c(C#N)c2c1COC(C)(C)C2	-	-	-	-	-	-
CN(C(=O)Cc1c(C(=O)O)n(C)c2ccccc12)c1cccc(C(F)(F)F)c1	-	-	-	-	-	-
CCOC(=O)C1=C(C)Nc2nc3ccccc3n2C1c1ccc(O)cc1 (centres undefined)	-	-	-	-	-	-
CCCC(C)c1nnc(NC(=O)C2CCCO2)s1 (centres undefined)	-	55	-	-	-	-
CCCCN(C(=O)c1cc(S(=O)(=O)N2CCCCC2)ccc1Cl)c1c(N)n(CCC)c(=O)[nH]c1=O	-	-	-	-	-	-
Cc1cc(NC(=O)CCCn2nc([N+](=O)[O-])c(Br)c2C)no1	-	-	-	-	-	-
Cc1ccc(C)c(S(=O)(=O)N2CCCC2CNC(=O)C(=O)NCCc2ccccc2)c1 (centres undefined)	-	31	-	-	-	-
COc1ccccc1OCC(=O)OCC(=O)Nc1sccc1C(N)=O	-	-	-	-	-	-
O=C(CN1CCCCCC1)Nc1ccc(Oc2ccccc2)cc1	-	42.0	-	-	-	-
Cc1nnc(C)c2c(C)n(Cc3ccc4c(c3)OCO4)c(C)c12	-	-	-	-	23.8	-
O=C(CCn1c(=O)oc2ccccc21)NCc1ccc2c(c1)OCO2	-	-	-	-	-	-
CCCCCc1ccc(OCCC[n+]2ccccc2)c(CCCCC)c1	-	69	-	-	-	-
CC(NC(=O)c1ccccc1NC(=O)CN1CCN(c2ccccc2O)CC1)c1ccccc1 (centres undefined)	-	-	-	-	-	-
O=C(CS(=O)(=O)c1ccc(Cl)cc1)NCCS(=O)(=O)c1ccc(Cl)cc1	-	-	-	-	-	-
CN(C)S(=O)(=O)c1ccc(C(=O)NCc2nnc(SCC(=O)Nc3ccc(F)cc3)n2-c2ccc(F)cc2)cc1	-	-	-	-	-	-
COCCCNC(=O)Cc1coc2ccc3ccccc3c12	-	-	-	-	-	-
CSc1ccc(CN2CCC(C)(Oc3ccc(CC#N)cc3)C2)cc1 (centres undefined)	-	29	-	-	-	-
Cn1c(=O)c2c(nc(CN3CCN(CCO)CC3)n2Cc2cccc3ccccc23)n(C)c1=O	-	-	-	-	26	-
O=[N+]([O-])c1ccccc1/C=C/CN1CCCCC1	-	45.1	-	-	-	-
OC(c1cccnc1)c1nc(-c2cccc(F)c2)cs1 (centres undefined)	-	-	-	-	-	-
COc1ccc(N2CCN(C(=O)CN3CCN(C(c4ccccc4)c4ccccc4)CC3)CC2)cc1	-	64.6	-	-	-	-
Cc1ccc(CN2CC(C(=O)NNC(=O)c3ccc(F)cc3)CC2=O)cc1 (centres undefined)	-	-	-	-	-	-
Cc1ccnc2nc(C(=O)OCC(=O)NC3CCCC(C)C3C)nn12 (centres undefined)	-	-	-	29.6	-	-
CC(Sc1nnc(N)s1)C(=O)Nc1ccc2c(c1)OCCO2 (centres undefined)	-	-	-	-	-	-
CC(=O)NNC(=S)NC(=O)C(c1ccccc1)c1ccccc1	-	-	-	-	-	-
SMILES	M1 ag parental	CHRM1 antagonist	M1 PAM parental	CHRM1 PAM	CHO-K1 Ca antag	CHRM1 agonist
CCC(C)c1ccc(C(C)NC(=S)NCc2ccc(F)cc2)cc1 (centres undefined)	-	34	-	-	-	-
Cc1nn(C)cc1CNC(=O)c1cc2n(n1)C(C(F)(F)F)CC(c1cccs1)N2 (centres undefined)	-	23	-	-	-	-
CC(C)Cn1c(-c2ccc(Br)cc2)c[nH]c1=S	15	-	-	-	-	-
O=C(CN1CCN(c2ccccc2O)CC1)Nc1ccccc1C(=O)NCCc1ccccc1	-	-	-	-	-	-
COc1cc(/C=N/N2C(=O)CSC2=S)cc(Br)c1O	48	38	-	-	-	55
COc1ccc(CNC(=O)CCn2nc(C)c3c(C)n(-c4ccccc4)nc3c2=O)c(OC)c1	-	-	-	-	-	-

Source: PubChem BioAssay (The Scripps Research Institute Molecular Screening Center)
